This passage reports outcome and AC50 results from PubChem BioAssay (EPA / NIEHS).

Assay [1] is described as follows: CCTE_Shafer_MEA_dev_firing_rate_mean: CCTE's Neural Network Formation Assay for Mean Firing Rate, Shafer Lab (AID 2284031). Put shortly:
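Steps: seed rat cortical cells (1.5 x 10^5/well) with laminin on PEI-coated MEA; dose day 0; record DIV 5/7/9/12, full media and compound exchange after DIV 5 and 9 recordings; compute well-mean firing rate AUC.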

A short description of assay [2]: CCTE_Shafer_MEA_dev_per_burst_spike_percent: CCTE's Neural Network Formation Assay for Percent of Spikes in a Burst, Shafer Lab (AID 2284032).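 Note: fitted as a decrease in burst spike percentage below DMSO baseline.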 In outline:
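Value is trapezoidal AUC over recordings on days 5, 7, 9 and 12 of the well-mean fraction of spikes falling in single-electrode bursts; rat cortical cultures exposed continuously from plating, treatment renewed DIV 5 and 9, fitted downward against DMSO.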

A short description of assay [3]: CCTE_Shafer_MEA_dev_active_electrodes_number: CCTE's Neural Network Formation Assay for Number of Active Electrodes, Shafer Lab (AID 2284040; active = hit-call score of the fitted dose curve at least 0.9, where 1 is the maximum;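 note: potency for loss of active electrodes versus DMSO so lower counts are hits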). In outline:
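Counts electrodes per well firing at least 5 spikes/min, recorded on days 5, 7, 9 and 12 in rat cortical cultures dosed continuously from plating (treatment refreshed DIV 5, 9). Value is the area under the curve over recordings, fitted downward relative to DMSO.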

Assay [4] in a line: CCTE_Shafer_MEA_dev_burst_rate: CCTE's Neural Network Formation Assay for Burst Rate, Shafer Lab (AID 2284042). Put shortly: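 Developmental network assay measuring how 12-day exposure of rat cortical neuron cultures alters bursting on extracellular MEA recordings. Values are AUC of well-mean burst rate across four recording days, relative to DMSO vehicle.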
The nature of assay [5]: CCTE_Shafer_MEA_dev_bursting_electrodes_number: CCTE's Neural Network Formation Assay for Number of Bursting Electrodes, Shafer Lab (AID 2284043; active = hit-call score of the fitted dose curve at least 0.9, where 1 is the maximum;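 note: potency is for loss of bursting electrodes relative to DMSO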). Put shortly: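 Counted: electrodes with burst rate ≥1 per 2 min in each well. Cells: primary rat cortex, 1.5 x 10^5/well, on 16-electrode MEA wells. Exposure: DIV 0–12, compound renewed DIV 5 and 9. Recording days 5, 7, 9, 12; AUC vs DMSO baseline.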

Assay [6] in a line: CCTE_Shafer_MEA_dev_per_burst_interspike_interval: CCTE's Neural Network Formation Assay for Burst Interspike Interval, Shafer Lab (AID 2284044). Put shortly: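 Primary rat cortical neurons on 48-well MEA plates, exposed from day 0 through day 12, treatment renewed at DIV 5 and 9. Within-burst interspike interval recorded days 5, 7, 9, 12, well-averaged, summarised as AUC; negative fit versus DMSO.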

A short description of assay [7]: CCTE_Shafer_MEA_dev_burst_duration_mean: CCTE's Neural Network Formation Assay for Mean Burst Duration, Shafer Lab (AID 2284045). In outline:
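Network-formation assay in primary rat cortical neurons; treatment spans twelve days of development. Mean burst duration per well is integrated by trapezoidal AUC and fitted in the loss-of-signal direction against DMSO baseline.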

Assay [8] is described as follows: CCTE_Shafer_MEA_dev_interburst_interval_mean: CCTE's Neural Network Formation Assay for Mean Interburst Interval, Shafer Lab (AID 2284046).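 Note: well-mean interburst interval of bursting electrodes as AUC over four recording days; curve fitted for decrease in interburst interval relative to DMSO.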 In outline:
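Network formation assay in primary rat cortical cultures, exposed from DIV 0 to 12. Mean interburst interval per well, integrated as AUC over four recordings.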

Assay [9] can be described thus: CCTE_Shafer_MEA_dev_inter_network_spike_interval_mean: CCTE's Neural Network Formation Assay for Mean Inter-network Spike Interval, Shafer Lab (AID 2284047). Put shortly:
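Compound was given at plating to primary rat cortical neurons and renewed with full medium changes on DIV 5 and 9. Extracellular activity was recorded on days 5, 7, 9, 12; AUC values were fitted for loss relative to DMSO control.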

Assay [10] can be described thus: CCTE_Shafer_MEA_dev_network_spike_number: CCTE's Neural Network Formation Assay for Number of Network Spikes, Shafer Lab (AID 2284048).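 Note: synchronized bursts across electrodes counted on days 5 7 9 12 and integrated as AUC.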 In outline:
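Extracellular recordings from 16-electrode wells track network formation in rat cortical cultures under continuous treatment from plating. The endpoint is network spike number, expressed as AUC across DIV 5–12 relative to DMSO vehicle.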

Assay [11] can be described thus: CCTE_Shafer_MEA_dev_network_spike_peak: CCTE's Neural Network Formation Assay for Mean Number of Electrodes in Network Spike, Shafer Lab (AID 2284049). In outline: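 Continuous 12-day exposure of rat cortical cultures, starting at plating, on MEA plates. Endpoint: electrodes participating in network-spike peaks, AUC across DIV 5–12, DMSO as negative control.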
A short description of assay [12]: CCTE_Shafer_MEA_dev_spike_duration_mean: CCTE's Neural Network Formation Assay for Mean Spike Duration, Shafer Lab (AID 2284051).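 Note: mean network spike duration pooled as area under curve over DIV 5 to 12 recordings; potency for a decrease in mean network spike duration versus DMSO.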 In outline: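 With DMSO as baseline, loss of mean network spike duration was scored from extracellular recordings of rat cortical neurons on MEA plates. Exposure spanned plating to DIV 12; the four recording days were collapsed into one AUC value.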

Assay [13] is described as follows: CCTE_Shafer_MEA_dev_network_spike_duration_std: CCTE's Neural Network Formation Assay for Standard Deviation of Network Spike Duration, Shafer Lab (AID 2284052).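 Note: area under curve of spike duration SD across recording days 5 to 12; hits are decreases in network spike duration SD versus DMSO vehicle.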 In outline:
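Developing networks of rat cortical neurons were exposed over twelve days in vitro on 48-well MEA plates. Trapezoidal AUC of recordings (DIV 5–12) was analysed for signal loss relative to DMSO vehicle.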

The nature of assay [14]: CCTE_Shafer_MEA_dev_per_network_spike_spike_number_mean: CCTE's Neural Network Formation Assay for Mean Number of Spikes in a Network Spike, Shafer Lab (AID 2284053). Put shortly: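 First, rat cortical cells (1.5 x 10^5/well) were seeded onto MEA wells; second, dosing began at plating and was refreshed on DIV 5 and 9; finally, network-spike spike counts across DIV 5–12 were summarized as AUC.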

A short description of assay [15]: CCTE_Shafer_MEA_dev_per_network_spike_spike_percent: CCTE's Neural Network Formation Assay for Percent of Spikes in a Network Spike, Shafer Lab (AID 2284054). Put shortly: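 Developing networks of rat cortical neurons are dosed at day 0 and recorded extracellularly four times up to day 12. The endpoint is the area under the curve of percent spikes in network spikes, fitted in the negative direction relative to DMSO.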

Assay [16] in a line: CCTE_Shafer_MEA_dev_LDH: CCTE's Lactate Dehydrogenase Assay for Cytotoxicity in the Neural Network Formation Assay, Shafer Lab (AID 2284068; active = hit-call score of the fitted dose curve at least 0.9, where 1 is the maximum;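 note: exposure for twelve days from plating with re-dosing on DIV 5 and 9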). Put shortly:
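Developing rat cortical networks on MEA plates are exposed to compound for 12 days from plating. LDH activity is measured spectrophotometrically, with DMSO as baseline.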

Assay [17] in a line: CCTE_Shafer_MEA_dev_correlation_coefficient_mean: CCTE's Neural Network Formation Assay for Mean Correlation Coefficient, Shafer Lab (AID 2284093). In outline:
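Extracellular firing from rat cortical networks on 48-well MEAs, DMSO-referenced, negative fitting direction. Compound present from plating to DIV12; mean pairwise correlation per well integrated over DIV5–12 recordings by trapezoidal AUC.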

Assay [18] in a line: UKN2_HCS_IMR90_neural_migration: University of Konstanz (UKN) Leist Lab Neural Crest Cell Migration Assay in human induced IMR90 Pluripotent Stem Cells (UKN2) (AID 2284204). As to conditions: actives raise or lower the signal. Put shortly:
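Using a 96-well stopper format with PLO/laminin/fibronectin coating, neural crest cells from iPSC migrate in cytokine-supplemented N2-S medium; after 24 h, chemicals are applied for a further 24 h, then cells are imaged after dye staining.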

Assay [19] can be described thus: IUF_NPC1b_proliferation_BrdU_72hr: Leibniz Research Institute for Environmental Medicine (IUF) 72-hour Neural Progenitor Cell Bromodeoxyuridine (BrdU) Proliferation Assay (NPC1b) (AID 2284207). In outline: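 Neural progenitor spheres of human fetal origin are treated for three days; BrdU added for the last 16 h is quantified by luminescence ELISA, with DMSO as baseline and EGF/FGF omission as positive control.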

Assay [20] in a line: IUF_NPC1a_proliferation_area_72hr: Leibniz Research Institute for Environmental Medicine (IUF) 72-hour Neural Progenitor Cell Proliferation Area Assay (NPC1a) (AID 2284208). In outline: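 Single 0.25–0.35 mm human fetal neural progenitor spheres in proliferation medium with EGF and FGF, exposed 72 h from plating without renewal at 37C, pH 7.2-7.6. Sphere area growth measured by automated phase-contrast imaging, relative to DMSO.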

Assay [21] can be described thus: IUF_NPC1_viability_72hr: Viability Assessment at 72 hours in the Leibniz Research Institute for Environmental Medicine (IUF) Neural Progenitor Cell Proliferation Assay (NPC1) (AID 2284209). Put shortly: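 Spheres of primary human neural progenitors were plated singly in proliferation medium and treated for 72 h. Mitochondrial reduction of resazurin was then measured by fluorescence and analysed against DMSO controls.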

Assay [22] is described as follows: CCTE_Mundy_HCI_Cortical_Synap_Neur_Matur_NeuriteSpotCountPerNeuriteLength: CCTE's Synaptogenesis and Neurite Maturation Assay in rat cortical cells for Neurite Spot Count per Neurite Length, Mundy Lab (AID 2284210). In outline: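 Neurite-associated synapse density (synaptophysin puncta per unit neurite length) is measured by fluorescence high-content imaging in rat cortical cultures treated from DIV 7 and fixed at DIV 12, with DMSO as negative control.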

Assay [23] in a line: CCTE_Mundy_HCI_Cortical_Synap_Neur_Matur_BPCount: CCTE's Synaptogenesis and Neurite Maturation Assay in rat cortical cells for Branch Point Count, Mundy Lab (AID 2284211). In outline:
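HCI read-out of branch points from MAP2/synaptophysin/Hoechst immunofluorescence; rat cortical cultures, AraC DIV 5, dosing DIV 7, fixed DIV 12; fit in positive direction vs DMSO baseline.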

A short description of assay [24]: CCTE_Mundy_HCI_Cortical_NOG_NeuriteCount: CCTE's Neurite Outgrowth Assay in rat cortical cells for Neurite Count, Mundy Lab (AID 2284212).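 Note: cells fixed about two days after chemical exposure began.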 Put shortly:
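Rat cortical primary cells; compound added 2 h post-plating, 1/10 dilution of working solution. Anti-betaIII-tubulin/AF488 ICC; ArrayScan neurite count vs DMSO.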

The structures appear in SMILES notation. Results filed as inconclusive are left out. Activity calls are given as the source filed them. Rule for the calls, unless noted: active = hit-call score of the fitted dose curve at least 0.9, where 1 is the maximum; inactive = score below 0.9.

As to `CCCCCC(C)(CC)C(=O)NC` (centres undefined), the compound was called inactive in [1], in assay [4], in [6], in assay [7], in assay [8] and in [9]. Further, the call in assay [10], in [11], in assay [13], in assay [14], in assay [15] and in assay [17] was inactive. Also, the compound was classed as inactive in assay [18], in [20], in [21], in assay [22], in assay [23] and in [24]. The concentration at half-maximal activity (AC50) in assay [2] was 74.5 µM (active); in [3], 50 µM (active); in assay [5] it was 50 µM (active); in assay [12], 9.92 µM (active); in assay [16] it was 50 µM (active); in assay [19], 85.3 µM (active).

By AC50 is commonly meant the midpoint of the concentration-response curve, whichever way the signal moves.
